Screens as filed in PubChem.
CYP2C9 inhib: blockers of cytochrome P450 2C9 activity – biochemical, luminescence, ADME assay, primary screen. P11712. CYP2C9 Supersomes, luciferin-H conversion. inhibition, % at 5 µM. 96,000 compounds, 20% hits;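 active = blocking of liver enzyme CYP2C9 beyond about 50% at 5 µM, limit read from the data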
CD11b adhes enh: enhancers of CD11b/CD18 adhesion to fibrinogen, primary screen, K562 cells, luminescence; Integrin beta-2 (Homo sapiens) + Integrin alpha-M (Homo sapiens), P05107+P11215; ATPlite luminescence; activation, % at 10 µM; 93,000 compounds, 0.07% hits; AID 1499, 2009;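 active = 10 µM primary screen giving 50% or more activity, confirmed by 40% or more on retest at that dose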
CYP2C19 activ: human CYP2C19 activators, primary screen, biochemical, luminescence; Cytochrome P450 2C19 (Homo sapiens), P33261; recombinant CYP2C19, luciferin-H EGE luminescence; active compounds read high; 0 = fully inhibited enzyme, 1 = untreated enzyme; activation factor at 5 µM; 96,000 tested, under 10 active; AID 1025, 2008;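 active = activation factor of at least 2 at 5 µM in the primary screen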;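 note: 0 = wells with 2.5 mM tranylcypromine and 1 = vehicle-only wells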
Target sequence (P33261 whole entry, looked up): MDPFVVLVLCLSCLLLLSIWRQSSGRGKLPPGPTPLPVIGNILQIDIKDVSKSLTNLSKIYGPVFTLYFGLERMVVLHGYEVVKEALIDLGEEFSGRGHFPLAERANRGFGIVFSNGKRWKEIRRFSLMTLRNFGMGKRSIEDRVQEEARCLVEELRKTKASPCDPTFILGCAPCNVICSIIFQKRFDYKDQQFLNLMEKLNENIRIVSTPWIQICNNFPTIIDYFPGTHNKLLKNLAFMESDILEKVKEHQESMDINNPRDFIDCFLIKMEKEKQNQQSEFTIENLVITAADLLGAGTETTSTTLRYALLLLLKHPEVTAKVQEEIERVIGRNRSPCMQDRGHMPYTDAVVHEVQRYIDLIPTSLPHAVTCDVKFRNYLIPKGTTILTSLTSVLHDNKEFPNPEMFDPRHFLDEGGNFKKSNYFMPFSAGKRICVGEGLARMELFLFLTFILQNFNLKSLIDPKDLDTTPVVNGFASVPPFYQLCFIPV
CYP2C9 act: human CYP2C9 activators, primary screen, biochemical, luminescence | 96,000 compounds, 1.4% hits | recombinant CYP2C9, luciferin-H conversion; active compounds read high; factor 1 = untreated enzyme, 0 = blocked | activation factor at 5 µM | AID 1024, 2008 | Cytochrome P450 2C9 (Homo sapiens), P11712;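 active = activation factor of 2 or more for CYP2C9 at a 5 µM dose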;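 note: 0 = sulfaphenazole-blocked wells and 1 = vehicle-only wells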
CYP2C19 inhib: blockers of cytochrome P450 2C19 activity – biochemical, luminescence, ADME assay, primary screen. CYP2C19 Supersomes, luciferin-H EGE luminescence, 30 min. inhibition, % at 5 µM. 96,000 compounds, 21% hits. AID 778, 2007;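 active = CYP2C19 inhibition above a set limit at 5 µM in the primary screen, cut at about 50% in these data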;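 note: plate controls were negative control wells for no effect and 2.5 mM tranylcypromine positive control for full effect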
CD11b adhes inh: inhibitors of CD11b/CD18 adhesion to fibrinogen, primary screen, K562 cells, luminescence. Integrin beta-2 (Homo sapiens) + Integrin alpha-M (Homo sapiens), P05107+P11215. ATPlite luminescence; Mn2+ added to activate the integrin. inhibition, % at 10 µM. 93,000 compounds, 0.54% hits. AID 1497, 2009;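 active = primary inhibition of 50% or more at 10 µM, then 40% or more on retest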
* marks the source's active call; other numbers are inactive results; nt = no result shown. A selection: hits, their analogues and other compounds. The true share with any hit is near 28%.

SMILES | CYP2C9 inhib | CD11b adhes enh | CYP2C19 activ | CYP2C9 act | CYP2C19 inhib | CD11b adhes inh
COCCNCC#CCOc1ccc(OC)cc1 | -2.1 | -2.6 | 0.9 | 1 | 5.4 | 25.8
CCOC(=O)c1sc(NC(=S)NC(=O)C23CC4CC(CC(C4)C2)C3)cc1C | nt | 0.4 | nt | nt | nt | -7.4
O=C(NCCN1CCN(c2ccccc2)CC1)c1cccc(Br)c1 | 44.9 | 0.2 | 0.5 | 0.6 | 53.1* | -18.0
COC(=O)C(/C=N/OCc1ccc([N+](=O)[O-])cc1)NC(=O)c1cccc(Cl)c1 (configuration not stated) | 61.0* | 6.2 | 0.2 | 0.4 | 78.6* | -1.3
CCOC(=O)CSc1nc(NCc2ccco2)c2ccccc2n1 | 38.5 | -2.4 | 0.6 | 0.6 | 36.0 | -1.9
Cc1cccc2sc(NC(=O)Cn3cccc3)nc12 | 56.5* | -1.4 | 0.5 | 0.4 | 49.4 | 34.9
COc1ccc(CCNC(=O)CN2C(=O)C3(OCCCO3)c3ccccc32)cc1OC | 22.5 | -5.4 | 0.4 | 0.8 | 58.8* | -4.6
O=C(OCC(=O)N1CCN(C(=O)c2ccco2)CC1)c1cc(-c2ccccc2)nc2ccccc12 | 75.8* | -0.1 | 0.5 | 0.2 | 49.8 | 9.9
Cc1ccc(-c2n[nH]c(=O)c3ccccc23)cc1N | 23.0 | -3.5 | 0.3 | 0.8 | 67.6* | -6.0
Cc1cc(N2CCN(c3cccc(C(F)(F)F)c3)CC2)n2ncnc2n1 | -76.0 | -2.6 | 0.8 | 1.8 | 20.7 | -6.8
COc1ccc(S(=O)(=O)Cc2ccc(C(=O)N3CCc4ccccc4C3)o2)cc1 | 53.2* | 1.5 | 0.1 | 0.5 | 89.3* | 7.8
C=C(C)CSc1nnc(-c2cc(OC)c(OC)c(OC)c2)n1N | 28.0 | -0.1 | 0.8 | 0.7 | 21.6 | -18.1
Cc1c(C#N)c2ncn(Cc3ccccn3)c(=O)c2n1-c1ccccc1 | -4.7 | nt | 1.1 | 1 | -5.1 | nt
CS(=O)(=O)N(CC(=O)N1CCN(c2ccccc2)CC1)Cc1ccc(Cl)cc1 | 13.1 | 0.1 | 0.9 | 0.9 | 13.1 | 8.0
COC(=O)C1=C(C)N=C2SC(C#N)=C(N)N2C1c1ccc(OCc2ccccc2)cc1 (configuration not stated) | 69.4* | 2.8 | 0.7 | 0.3 | 32.5 | 14.0
CC(=O)c1ccc(NC(=O)C2CCCN2S(=O)(=O)c2cccc3cccnc23)cc1 (configuration not stated) | 14.4 | 2.4 | 0.6 | 0.9 | 40.8 | -3.7
CCC(C)NC(=O)COC(=O)c1cc([N+](=O)[O-])ccc1Sc1nc(C)cs1 (configuration not stated) | 16.9 | -5.0 | 0.8 | 0.8 | 20.1 | -14.1
O=C1C(Cl)=C(N2CCN(Cc3ccccc3)CC2)C(=O)N1Cc1ccccc1 | 54.6* | nt | 0.8 | 0.5 | 15.2 | nt
Cc1[nH]c(=O)[nH]c(=O)c1CSc1nnc([C@H](CC(C)C)NC(=O)OC(C)(C)C)o1 | 7.9 | -0.9 | 1 | 0.9 | 3.5 | 10.6
COc1ccc(-n2c(Cc3cccn3C)nnc2SCC(=O)Nc2ccc(F)cc2F)cc1 | 55.3* | 3.4 | 0.7 | 0.4 | 27.1 | 2.6
Cc1ccc(S(=O)(=O)NCc2cccnc2)s1 | -0.9 | -3.7 | 0.6 | 1 | 37.3 | -25.5
Cc1ccc(-n2c(SCC(=O)N3CCOCC3)nnc2-c2ccncc2)cc1 | 12.4 | -4.3 | 0.3 | 0.9 | 72.2* | -14.3
CC1CN(S(=O)(=O)c2cccc(C(=O)OC/C(O)=C(\C#N)c3nc4ccccc4[nH]3)c2)CC(C)O1 (configuration not stated) | nt | 12.5 | nt | nt | nt | 0.9
O=C(O)c1cccc(-n2cnnn2)c1 | -3.9 | 2.9 | 1 | 1 | -3.4 | -14.0
O=C(COC(=O)CCc1nc2ccccc2s1)Nc1ncc(Cl)cc1Cl | nt | -0.1 | nt | nt | nt | -1.0
SMILES | CYP2C9 inhib | CD11b adhes enh | CYP2C19 activ | CYP2C9 act | CYP2C19 inhib | CD11b adhes inh
Cc1ccc2c(c1)nnn2C1CCN(S(C)(=O)=O)CC1 | 11.9 | -2.6 | 0.7 | 0.9 | 30.8 | -5.6
C=CCNC(=S)N1CCN(CCN=CC2=C(O)CC(c3cccs3)CC2=O)CC1 (configuration not stated) | -5.9 | -3.7 | 1 | 1.1 | -0.2 | 25.5
CCOC(=O)c1cnn(-c2ccccc2)c1NC(=O)c1ccc(C)cc1 | 25.3 | -0.5 | 0.7 | 0.7 | 27.4 | -1.1
Cn1c(=O)c2c(nc(NCc3ccco3)n2C/C=C/c2ccccc2)n(C)c1=O | 25.7 | -1.7 | 0.3 | 0.7 | 73.6* | -0.4
Cc1occc1C(=O)Nc1cccc(C(=O)O)c1 | 41.4 | -1.0 | 0.3 | 0.6 | 71.0* | -2.1
CCOC(=O)N1CCN(c2nc(-c3ccc(Cl)cc3)cs2)CC1 | -1.1 | -4.5 | 0.8 | 1 | 17.2 | 11.0
CN(C)c1nc(N)nc(CSc2ncc(Cl)cc2Cl)n1 | 0.3 | -2.3 | 0.4 | 1 | 64.3* | 3.1
O=C(CCCSc1nc2ccccc2s1)Nc1nccs1 | 87.6* | 3.4 | 0.2 | 0.1 | 79.1* | -12.7
O=C(CSc1nnc(SCC(=O)NCc2ccc3c(c2)OCO3)s1)NCc1ccc2c(c1)OCO2 | 3.0 | -3.0 | 1 | 1 | -1.4 | 9.6
Cc1cc(=O)[nH]c(Nc2ccc(C(=O)OC(C)C)cc2)n1 | 27.0 | 3.2 | 0.7 | 0.7 | 25.9 | -7.2
COc1ccc(C(=O)N2CC3(CC(c4cccc([N+](=O)[O-])c4)=NO3)C[C@H]2C(=O)NCC(N)=O)cc1 (some centres not stated) | 14.2 | nt | 0.9 | 0.9 | 10.9 | nt
Cn1c(CS(=O)Cc2c(Cl)cccc2Cl)nnc1SCc1ccc(Cl)cc1 (configuration not stated) | 19.0 | -3.2 | 0.8 | 0.8 | 19.3 | 0.6
CCOc1ccc2[nH]c(=O)c(CN(Cc3ccco3)Cc3nnnn3Cc3ccccc3)cc2c1 | 50.2* | -0.4 | 0.7 | 0.5 | 31.3 | -2.0
CCN(CC)c1cnn(C/C(=N\OC)c2ccc(Cl)cc2)c(=O)c1Br | 94.4* | 0.6 | 0 | 0.1 | 97.1* | -18.2
COc1ccc(NC(=O)CCC(=O)OCC(=O)c2ccc(Oc3ccc([N+](=O)[O-])cc3)cc2)cc1 | nt | 78.3 | nt | nt | nt | -11.7
Cc1cccc(Cn2cnc3ccccc32)c1 | 53.2* | -4.5 | 0.2 | 0.5 | 84.2* | -32.1
COc1ccc(CNc2nc(NCc3ccc(OC)cc3)n(C(=O)c3ccccc3[N+](=O)[O-])n2)cc1 | 69.5* | nt | 0.6 | 0.3 | 40.3 | nt
CCOC(=O)N1CCN(c2ccc(S(=O)(=O)N(Cc3ccccc3)Cc3ccccc3)cn2)CC1 | 48.0 | -4.6 | 1 | 0.5 | 4.4 | 80.9
O=C(O)CCc1ccc(S(=O)(=O)NCCc2ccccc2)cc1 | 1.5 | -4.4 | 1.2 | 1 | -16.5 | 4.9
O=C(CSc1nnc2ccccn12)Nc1cccc(S(=O)(=O)N2CCOCC2)c1 | nt | 1.1 | nt | nt | nt | -1.3
CC(NC(=O)c1cc(-c2cccs2)on1)c1ccccc1 (configuration not stated) | 0.0 | 6.2 | 1.1 | 1 | -11.4 | -0.1
